Among all 1,500 compounds or so, about 890 (59%) were called active.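 How the source made its calls: active means inhibition of the choline-evoked signal at any tested dose together with a fitted dose-response curve; inactive means no inhibition at any dose or no curve.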 So high a share suggests a set chosen from earlier hits. The list is a sample of the results. Entries with a potency or affinity are not part of this list.
Biological target: High affinity choline transporter 1 (Homo sapiens) (UniProt Q9GZV3)
Sequence (Q9GZV3 whole entry, looked up): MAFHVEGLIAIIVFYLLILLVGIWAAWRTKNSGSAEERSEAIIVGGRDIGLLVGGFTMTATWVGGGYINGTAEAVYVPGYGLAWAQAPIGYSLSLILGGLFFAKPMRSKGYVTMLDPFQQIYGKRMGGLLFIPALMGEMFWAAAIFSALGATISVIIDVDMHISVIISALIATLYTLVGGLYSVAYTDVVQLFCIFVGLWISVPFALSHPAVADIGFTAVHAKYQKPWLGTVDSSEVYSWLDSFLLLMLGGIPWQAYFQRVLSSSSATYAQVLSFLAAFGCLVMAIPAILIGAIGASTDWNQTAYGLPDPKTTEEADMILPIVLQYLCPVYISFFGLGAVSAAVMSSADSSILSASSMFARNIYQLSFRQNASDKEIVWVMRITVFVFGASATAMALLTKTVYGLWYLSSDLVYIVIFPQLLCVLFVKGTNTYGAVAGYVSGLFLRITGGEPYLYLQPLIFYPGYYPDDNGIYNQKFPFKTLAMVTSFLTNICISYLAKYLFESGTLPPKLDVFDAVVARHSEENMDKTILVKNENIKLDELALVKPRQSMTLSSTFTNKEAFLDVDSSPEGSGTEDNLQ
Assay: human choline transporter blockers, potency – cell-based, 5-point CRC, membrane potential dye, dose response (AID 504840);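 further: 0% = buffer-only response and 100% = EC90 choline response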
Details: HEK293-CHT, choline-induced depolarization, CHT with LV-to-AA double alanine mutation; series mostly up to 37 µM; inhibition: at the top concentration

inhibition, inactive:
O=C(OCc1nc2ccsc2c(=O)[nH]1)c1cc(Br)c(Br)s1 33.4%
O=c1c(-c2ccccc2)c[nH]n1-c1cccc([N+](=O)[O-])c1 51.3%
Cc1[nH]n(-c2ccccc2)c(=O)c1C(c1cccc([N+](=O)[O-])c1O)c1c(C)[nH]n(-c2ccccc2)c1=O 62.9%
Cc1cccnc1NC(=O)c1cccc(S(=O)(=O)N2CCN(c3ccc(F)cc3)CC2)c1 28.9%
O=C(C1CCN(S(=O)(=O)c2ccc(Br)s2)CC1)N1CCN(c2ccccc2)CC1 7.31%
COc1cc(-c2nnc(SC/C=C/c3ccccc3)n2N)cc(OC)c1OC 32.7%
CCOC(=O)c1sc(=S)n(CC)c1NC(=O)C1CC1 23.2%
O=c1cc(CNc2ccc(Br)cc2)nc2sccn12 33.4%
CCCN1Cc2cccc(C(=O)NCc3ccccc3OC)c2C1=O 30.2%
Cc1cc(O)ccc1C1(c2ccc(O)cc2C)OC(=O)c2ccccc21 28.5%
CCCCCCCCC[n+]1cccc2c3ccccc3ccc21 42.3%
Cn1ncc2c(N3CCC(Cc4ccccc4)CC3)ncnc21 33.5%
Cc1c(C)n(CCc2ccccc2)c2ncnc(NN)c12 28.7%
O=C(NC1CC1)C1=C[C@H](c2ccc(Br)cc2)C[C@H](OCc2ccc(CO)cc2)O1 52.6%
Cn1nc(C(F)(F)F)c(-c2ccccc2)c1NC(=O)c1ccco1 58.8%
O=C(Nc1ccccc1Cl)C1CCCN(c2ncnc3c2nc2n3CCCCC2)C1 (stereo not drawn) 79.8%
O=C(Nc1ccc(Cl)cn1)C1CCCN(c2ncnc3c2nc2n3CCCCC2)C1 (stereo not drawn) 53.9%
O=C(N/N=C/c1cccc(Oc2ccccc2)c1)c1cccc(O)c1 25.8%
O=c1cc(CN2CCN(c3ccccc3O)CC2)nc2sccn12 51.6%
O=c1cc(CSc2nc3cc(Cl)ccc3o2)nc2sccn12 48.6%
O=C(Cn1nc(C(F)(F)F)c2c1CCCC2)NC1CCCC1 15.2%
O=C(Cn1nc(C(F)(F)F)cc1C1CC1)NCc1ccccc1F 3.99%
Clc1cccc(CNCCNCc2cccc(Cl)c2)c1 27.9%
O=C(CSc1nnc(Cc2ccsc2)o1)c1ccccc1 45.5%
CC(C)(C)OC(=O)NCCc1nnc(SCc2ccc(Cl)cc2)o1 24.7%
CCOC(=O)c1[nH]c(C=O)c(C(=O)OCC)c1C 38%
O=C(CSc1nccn1-c1ccc(F)cc1)NCc1ccc(F)cc1 30.9%
C=CCn1c(CSc2nc3ccccc3s2)nnc1SCC(=O)NCc1ccccc1 42.6%
Cc1nc2cc(C(=O)N3c4ccccc4CC3C)ccc2s1 (stereo not drawn) 45.4%
CCN1CCN(C(=O)CCc2nc3ccccc3n2-c2ccccc2)CC1 64%
COc1ccc(-c2cc(C(=O)NCCCN3CCOCC3)c3cc(C(C)C)ccc3n2)cc1 29.7%
CC(=O)c1cccc(OCC(=O)c2cc(C)n(-c3cc(C)on3)c2C)c1 24%
N#C/C(=C\c1ccc(O)c(Br)c1)C(=O)NCc1ccccc1 24.4%
COc1ccccc1NS(=O)(=O)c1ccc(O)c(C(=O)OCC(=O)c2ccc(Cl)cc2Cl)c1 5.73%
Cc1c(Cl)cccc1NCC(=O)NN=C1CCCC1 48.2%
Cc1nc(SC2CC(=O)N(c3cc(Cl)cc(Cl)c3)C2=O)nc2c1CCCC2 (stereo not drawn) 18.9%
COc1ccc(OC)c(Cc2nnc(CCC(=O)N3CCN(C4CCCC4)CC3)o2)c1 50.6%
Cc1ccc(S(=O)(=O)N/N=C/c2cc(Br)ccc2O)cc1 53.1%
CC(C)(C)c1cc(C(=O)N/N=C/c2ccc(F)cc2)n(-c2ccccc2)n1 37.8%
Cc1cc(/C=N/NC(=O)C(=O)NCc2ccccn2)c(C)n1-c1ccccc1 59.3%
CCOC(=O)c1cc2c(s1)-c1c(C)cccc1OC2 -5.26%
Cc1ccccc1NC(=S)NNC(=O)c1ccncc1 1.63%
COc1ccc(C(=O)NC(=S)NNC(=O)c2ccc(C)cc2)cc1 27.9%
Cc1ccc(C)c(NC(=O)c2cccc(Oc3ccc([N+](=O)[O-])cc3Cl)c2)c1 29.1%
O=C(Nc1ccc(F)cc1)N1CCN(CCc2ccccc2)CC1 32.2%
Cc1ccc(C#CC[N+]2(C)CCCCC2)cc1 62.4%
C#CC[N+]1(CC#Cc2ccc(C)cc2)CCCCC1 63.6%
Cc1cn([C@H](C(=O)NCCCCCCCCCCC(=O)N2CCN(C(=O)OC(C)(C)C)CC2)[C@@H](C)O)nn1 38%
CN(/N=C/c1cc(Cl)cc(Cl)c1O)C(=S)NC(C)(C)C 19.2%
O=C(CNC(=O)c1ccc(Cl)cc1Cl)OCC(=O)c1ccc2c(c1)OCCO2 56.5%
COc1cc(CCCN2C(=O)C(=O)NC[C@H]2Cc2cccc3ccccc23)cc(OC)c1OC 61.8%
Cc1ccc(F)cc1NC(=O)c1ccc(NS(=O)(=O)c2ccc(Br)s2)cc1 64.1%
CC(NC(=O)Cc1ccc(S(=O)(=O)N2CCOCC2)s1)c1ccc(Cl)c(Cl)c1 (stereo not drawn) 36.9%
O=S(=O)(Nc1nc2ccccc2s1)c1ccc(Cl)s1 27.1%
CCOC(=O)c1ccc(NC(=O)c2ccc(C)c(S(=O)(=O)N3CCOCC3)c2)cc1 22.8%
O=C(Nc1ccccc1)c1nnn(Cc2ccccc2)c1NC(=O)C(F)(F)F 45.3%
Cc1ccc(-c2csc3nc(SCC(=O)Nc4ccc(Cl)c(C(=O)O)c4)[nH]c(=O)c23)cc1 41.6%
O=C(O)CSc1cc(C(=O)c2ccccc2O)cn2c(=O)c3c(-c4ccccc4)csc3nc12 76.9%
O=S(=O)(Nc1nc2ccccc2nc1NCC1CCCO1)c1cc(Cl)ccc1Cl (stereo not drawn) 28.4%
CCCc1cc(NCCN(C)C)n2c(nc3ccccc32)c1C#N 47.7%
NC(=O)c1c(NC(=O)CN2C(=O)NC(Cc3ccccc3)C2=O)sc2c1CCC2 (stereo not drawn) 51.4%
O=C(Nc1sc2c(c1C(=O)O)CCCC2)c1ccc(Cl)cc1 26.7%
O=C(NC1CCCC1)C(c1cccnc1)N(CCc1ccccc1)C(=O)c1ccco1 (stereo not drawn) -5.07%
CC1CCC(NC(=O)Cn2c3c(c(-c4ccccc4Cl)cc2=O)CCC3)CC1 (stereo not drawn) 44.9%
CC1CCC(NC(=O)c2ccc(NC3=NC4CS(=O)(=O)CC4S3)cc2)CC1 (stereo not drawn) 54.4%
NC(N)=Nc1nc(CCN2C(=O)c3ccccc3C2=O)cs1 59.8%
CCN(CC)S(=O)(=O)c1cc(C(=O)N2CCc3ccccc32)ccc1Cl 14.8%
CC(C)n1c(O)c(N=NC(=O)CNC(=O)Cc2ccc(Cl)cc2)c2ccccc21 50.6%

From PubChem BioAssay AID504840 (Johns Hopkins Ion Channel Center, 2011)
